Experimental data from the antibiotic and cytotoxicity screens of Wong et al. (2023).
Hit rate of the full screen: of about 39,000 compounds, about 1,500 (3.8%) were called active. The entries come from a sample that favours actives as a whole.

Test system: HSkMC (human skeletal muscle cells)
Test: cytotoxicity call (relative viability < 0.9)
Settings: 10 µM

SMILES | cytotoxicity call
C[C@@H]1CN([C@H](C)CO)S(=O)(=O)c2ccc(C#Cc3ccncc3)cc2O[C@H]1CN(C)C(=O)C1CCOCC1 | inactive
C[C@@H](O)C#Cc1ccc2c(c1)O[C@@H](CN(C)C(=O)C1CCCCC1)[C@@H](C)CN([C@@H](C)CO)S2(=O)=O | inactive
C[C@H]1CN([C@@H](C)CO)C(=O)c2c(c3ccccc3n2C)-c2ccccc2CO[C@@H]1CN(C)C(=O)Nc1cccc(C(F)(F)F)c1 | inactive
O=C(C[C@H]1C=C[C@@H](NS(=O)(=O)c2ccc(F)cc2)[C@@H](CO)O1)N1CCC(Cc2ccccc2)CC1 | inactive
N#Cc1ccc(-c2cccs2)nc1 | inactive
Cc1nn(C)cc1NC(=O)C[C@@H]1CC[C@H]2[C@H](COc3ccc(NC(=O)C4CCOCC4)cc3C(=O)N2C)O1 | inactive
CCN(CC)CCN(Cc1ccc(-c2ccc(C(F)(F)F)cc2)cc1)C(=O)Cn1c(SCc2ccc(F)cc2)nc(=O)c2c1CCC2 | active
CCC(=O)OC1(C(=O)CCl)C(C)CC2C3CCC4=CC(=O)C=CC4(C)C3(F)C(O)CC21C (configuration not stated) | inactive
CC(C)CC(NC(=O)C(C)NC(=O)CNC(=O)C(NC=O)C(C)C)C(=O)NC(C)C(=O)NC(C(=O)NC(C(=O)NC(C(=O)NC(Cc1c[nH]c2ccccc12)C(=O)NC(CC(C)C)C(=O)NC(Cc1c[nH]c2ccccc12)C(=O)NC(CC(C)C)C(=O)NC(Cc1c[nH]c2ccccc12)C(=O)NC(CC(C)C)C(=O)NC(Cc1c[nH]c2ccccc12)C(=O)NCCO)C(C)C)C(C)C)C(C)C (configuration not stated) [GRAMICIDIN (gramicidin A shown) ] | active
C[C@@H]1CCCCO[C@H](CN(C)Cc2ccc(C(=O)O)cc2)[C@H](C)CN([C@@H](C)CO)C(=O)c2cc(NC(=O)Cc3ccccc3)ccc2O1 | inactive
Cc1noc(C)c1S(=O)(=O)Nc1cccc2c1O[C@@H](CN(C)C(=O)Nc1ccc3c(c1)OCO3)[C@@H](C)CN([C@@H](C)CO)C2=O | inactive
Nc1ccn([C@H]2CC[C@@H](CO)O2)c(=O)n1 | inactive
COc1cccc(S(=O)(=O)N2C[C@H](O)COC[C@H]3O[C@H](CC(=O)N4CCN(C)CC4)CC[C@@H]32)c1 | inactive
CC(C)NC(=O)Nc1ccc2c(c1)CC(=O)N([C@@H](C)CO)C[C@@H](C)[C@@H](CN(C)S(=O)(=O)c1ccc(Cl)cc1)O2 | inactive
O=C1CN(S(=O)(=O)Cc2ccccc2)C[C@H]2[C@@H](c3ccc(C#Cc4cccc(F)c4)cc3)[C@@H](CO)N12 | inactive
C[C@@H]1CN([C@@H](C)CO)C(=O)c2cccc(NC(=O)C3CC3)c2O[C@@H]1CN(C)Cc1ccc(-c2ccccc2)cc1 | inactive
COc1cccc(S(=O)(=O)Nc2ccc3c(c2)[C@@H]2C[C@H](CC(=O)NCC(F)(F)F)O[C@H](CO)[C@@H]2O3)c1 | inactive
O=C1O[C@H](c2ccccc2)[C@H](c2ccccc2)N2[C@H]1[C@@H](C(=O)NC[C@@H](O)c1ccccc1)[C@]1(C(=O)Nc3ccc(C#CC4=CCCCC4)cc31)[C@H]2c1ccccc1OCCO | active
C[C@@H]1CCCCO[C@@H](CN(C)Cc2ccc3c(c2)OCO3)[C@@H](C)CN([C@@H](C)CO)C(=O)c2cc(NC(=O)Cc3ccccc3)ccc2O1 | inactive
C[C@H](CO)N1C[C@H](C)[C@H](CN(C)Cc2ccc(Oc3ccccc3)cc2)Oc2ccc(NC(=O)C3CCCCC3)cc2C1=O | inactive
C[C@H]1CN([C@@H](C)CO)C(=O)Cc2cc(NC(=O)Cn3cnnn3)ccc2O[C@@H]1CN(C)C(=O)NC1CCCCC1 | inactive

SMILES | cytotoxicity call
CC(C)c1onc(-c2c(Cl)cccc2Cl)c1COc1ccc(C=Cc2cccc(C(=O)O)c2)c(Cl)c1 | inactive
C[C@H]1CN([C@@H](C)CO)C(=O)c2cc(C3=CCCCC3)cnc2O[C@H]1CN(C)C(=O)CN1CCOCC1 | inactive
COc1ccc(NC(=O)Nc2ccc3c(c2)C(=O)N([C@H](C)CO)C[C@@H](C)[C@@H](CN(C)Cc2ccc(C(F)(F)F)cc2)O3)cc1 | inactive
Cc1noc(C)c1S(=O)(=O)N(C)C[C@H]1OCCCC[C@H](C)Oc2ccc(NC(=O)Nc3ccccc3)cc2C(=O)N([C@H](C)CO)C[C@@H]1C | active
C[C@@H]1CCCCO[C@@H](CN(C)Cc2ccc(C(=O)Nc3ccccc3N)cc2)[C@@H](C)CN([C@H](C)CO)C(=O)c2cc(NC(=O)Nc3ccc(F)cc3)ccc2O1 | inactive
O=C(O)c1ccoc1 | inactive
CCc1c(O)cc(O)c(C(=O)c2ccc(OCCN3CCOCC3)c(OC)c2)c1CC(=O)N(CCOC)CCOC | active
C[C@@H]1CN([C@H](C)CO)C(=O)c2cccc(NC(=O)Nc3ccc(C(F)(F)F)cc3)c2O[C@@H]1CN(C)C(=O)NC1CCCCC1 | active
COc1ccc(S(=O)(=O)Nc2ccc3c(c2)C(=O)N([C@H](C)CO)C[C@H](C)[C@@H](CN(C)C(=O)c2ccccc2)OCCCC[C@H](C)O3)cc1 | inactive
COc1cccc(-c2cn(CC[C@H]3CC[C@H](NC(=O)CN(C)C)[C@H](CO)O3)nn2)c1 | inactive
COC(=O)c1c(C(=O)OC)c2n(c(=O)c1-c1ccccc1)[C@@H]1c3ccccc3O[C@@](COCc3ccc(OC)cc3)([C@@H]1CO[Si](C)(C)C(C)(C)C)N2C | inactive
C[C@H](CO)N1C[C@H](C)[C@H](CN(C)Cc2ccc(Oc3ccccc3)cc2)Oc2ccc(NC(=O)Nc3ccc(C(F)(F)F)cc3)cc2CC1=O | active
CC(C)NC(=O)Nc1ccc2c(c1)C(=O)N([C@H](C)CO)C[C@H](C)[C@H](CN(C)S(=O)(=O)c1cn(C)cn1)OCCCC[C@H](C)O2 | inactive
C[C@H]1CN([C@@H](C)CO)C(=O)c2cc(C#Cc3ccccn3)cnc2O[C@H]1CN(C)C(=O)CCN1CCCCC1 | inactive
C[C@@H]1CN([C@@H](C)CO)C(=O)c2cc(NC(=O)Nc3ccc(C(F)(F)F)cc3)ccc2O[C@@H]1CN(C)Cc1ccc(C(F)(F)F)cc1 | active
COc1ccc(NC(=O)Nc2ccc3c(c2)CC(=O)N([C@@H](C)CO)C[C@@H](C)[C@@H](CN(C)Cc2ccc(Cl)c(Cl)c2)O3)cc1 | inactive
O=C(CCCCCNC(=O)OCc1ccc(CO[C@@H]2C[C@H](C3CCCCC3)C=C(C(=O)N3CCN(Cc4ccc5c(c4)OCO5)CC3)O2)cc1)NO | inactive
O=C(C[C@H]1CC[C@H]2[C@@H](COC[C@@H](O)CN2Cc2ccccc2F)O1)N[C@@H]1CCN(Cc2ccccc2)C1 | inactive
C[C@H]1CCCCO[C@@H](CN(C)C(=O)NC2CCCCC2)[C@@H](C)CN([C@@H](C)CO)C(=O)c2cc(NC(=O)Nc3ccc(F)cc3)ccc2O1 | inactive
C[C@@H]1CN([C@H](C)CO)C(=O)Cc2cc(NC(=O)Nc3ccc(F)cc3)ccc2O[C@H]1CN(C)C(=O)Nc1ccc(C(F)(F)F)cc1 | inactive
Cc1noc(C)c1NC(=O)N(C)C[C@H]1Oc2ccc(NC(=O)CCCN(C)C)cc2C(=O)N([C@@H](C)CO)C[C@@H]1C | inactive
